Source: PubChem BioAssay
PME-1 Maybridge = Maybridge compound blocking human PME-1 | Q9Y570 | 16,000 tested, 0.5% active | inhibition, % at 9 µM | AID 2291 | recombinant PME-1, FP-Rh probe fluorescence polarization; in the data active = inhibition above about 30%
Target sequence (Q9Y570 whole entry, looked up): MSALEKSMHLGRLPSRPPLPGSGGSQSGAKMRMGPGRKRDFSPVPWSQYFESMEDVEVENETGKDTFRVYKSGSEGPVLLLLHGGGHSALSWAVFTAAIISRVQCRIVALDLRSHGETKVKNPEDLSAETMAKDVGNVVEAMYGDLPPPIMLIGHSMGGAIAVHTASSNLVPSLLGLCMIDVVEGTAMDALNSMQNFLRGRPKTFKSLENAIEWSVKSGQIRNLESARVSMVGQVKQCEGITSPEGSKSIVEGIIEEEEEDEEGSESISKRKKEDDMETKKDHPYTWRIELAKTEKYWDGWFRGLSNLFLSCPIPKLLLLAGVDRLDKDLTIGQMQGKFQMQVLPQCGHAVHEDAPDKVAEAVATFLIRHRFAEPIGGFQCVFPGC
Luminol counter = counter-screen for Nox1 inhibitors: inhibitors of luminol chemiluminescence; HRP/luminol/H2O2 chemiluminescence counterscreen; inhibition, % at 6.7 µM; 16,000 tested, 0.4% active; AID 1823; also: reference of the scale not given here
NOTCH agonist = activates NOTCH signaling in reporter cells | NOTCH signaling luciferase reporter cells, luminescence | activation, % at 2.5 µM | 15,000 tested, 0.4% active | AID 434982; in the data active = activation above about 2.2%
Nox1 inhibitor = inhibitors of human NADPH oxidase 1 (Nox1); 16,000 tested, 0.81% active; inhibition, % at 6.7 µM; AID 1792; HT29 cells, luminol chemiluminescence ROS
* hit, by the source's call. In the library only some 2.2% were active in any assay of this set; here they are far more common. Rule as the data show it, unless noted: active = inhibition above about 75%; inactive = the rest.

COc1cc(NC(C)=O)ccc1/C=N/NC(N)=S was read as PME-1 Maybridge 5, Luminol counter 14, NOTCH agonist -1 and Nox1 inhibitor 2.
Screening COc1ccc(-c2nc(-c3cccc([N+](=O)[O-])c3)cs2)cc1 returned PME-1 Maybridge -3, Luminol counter 2, NOTCH agonist 3.3* and Nox1 inhibitor 0.
Screening O=C1C=CC(=O)N1CCc1ccccc1 returned PME-1 Maybridge -2, Luminol counter 6, NOTCH agonist 0 and Nox1 inhibitor 100*.
COc1ccc(OC)c(NC(=O)Nc2ccc(Cl)cc2Cl)c1 was read as PME-1 Maybridge -26, Luminol counter 3, NOTCH agonist -1 and Nox1 inhibitor -42.
`O=C(Cc1ccccc1Cl)N/N=C(/C(=O)O)c1ccccc1` gave PME-1 Maybridge 38*, Luminol counter 2, NOTCH agonist 0 and Nox1 inhibitor -29.
`Cc1nc(-c2cccnc2)sc1C(=O)NN` gave PME-1 Maybridge 5, Luminol counter 5 and Nox1 inhibitor -48.
For S=c1[nH]nc(-c2ccccc2Cl)n1C1CCCCC1 the results were PME-1 Maybridge 0, Luminol counter 1, NOTCH agonist 0 and Nox1 inhibitor -3.
For Cc1ccc(NC(=O)c2ccccc2F)cc1[N+](=O)[O-] the results were PME-1 Maybridge 1, Luminol counter 0, NOTCH agonist 0 and Nox1 inhibitor -28.
O=C1CNC(=S)N1CCc1ccc(O)c(O)c1 was read as PME-1 Maybridge -2, Luminol counter 96*, NOTCH agonist 0 and Nox1 inhibitor 93*.
For O=S(=O)(NCc1ccccc1)c1cc(Br)c(Br)s1 the results were PME-1 Maybridge 74*, Luminol counter -1, NOTCH agonist 0 and Nox1 inhibitor -26.
For COC(=O)C1=C(Nc2ccc(O)cc2)CSC1 the results were PME-1 Maybridge 6, Luminol counter -19, NOTCH agonist 0 and Nox1 inhibitor 99*.
For O=C(Cc1ccc([N+](=O)[O-])cc1)Nc1nccs1 the results were PME-1 Maybridge 4, Luminol counter -2, NOTCH agonist 3.0* and Nox1 inhibitor 0.
For O=C(NCc1ccc2c(c1)OCO2)c1ccc(OC(F)(F)F)cc1 the results were PME-1 Maybridge 6, Luminol counter -5, NOTCH agonist 0 and Nox1 inhibitor 13.
COc1nc(NNC(=O)NS(=O)(=O)c2ccccc2Cl)nc(OC)n1 was read as PME-1 Maybridge 2, Luminol counter 18, NOTCH agonist 0 and Nox1 inhibitor 78*.
Screening O=S(=O)(Cc1cccc(C(F)(F)F)c1)Cc1nc(-c2cccc(F)c2)cs1 returned PME-1 Maybridge -1, Luminol counter -2, NOTCH agonist 0 and Nox1 inhibitor 24.
`CCOC(=O)c1cncc(C#CCOC(=O)c2c(-c3c(Cl)cccc3Cl)noc2C)c1` gave PME-1 Maybridge -1, Luminol counter -1, NOTCH agonist 0 and Nox1 inhibitor -33.
`O=C(O)/C=C/C(=O)Nc1ccc(N2CCCCCC2)c(NC(=O)/C=C/C(=O)O)c1` gave PME-1 Maybridge -6, Luminol counter 5, NOTCH agonist 2.4* and Nox1 inhibitor 18.
`COc1cc(-c2n[nH]c(=S)n2-c2ccccc2Cl)cc(OC)c1OC` gave PME-1 Maybridge 1, Luminol counter 95*, NOTCH agonist 0 and Nox1 inhibitor -8.
Screening COc1ccc(OC)c(S(=O)(=O)c2ccc([N+](=O)[O-])cc2Cl)c1 returned PME-1 Maybridge 2, Luminol counter 4, NOTCH agonist -1 and Nox1 inhibitor 89*.
Cc1noc(C)c1C(=O)N1CCN(c2ncc(C(F)(F)F)cc2Cl)CC1 was read as PME-1 Maybridge 2, Luminol counter -4, NOTCH agonist 0 and Nox1 inhibitor -13.
CCn1c(=S)[nH]c2sc(C)c(C)c2c1=O was read as PME-1 Maybridge 12, Luminol counter 90*, NOTCH agonist 0 and Nox1 inhibitor -14.
For Cc1cc(=O)n(CCO)c(=O)[nH]1 the results were PME-1 Maybridge 2, Luminol counter -4, NOTCH agonist 0 and Nox1 inhibitor 14.
`Oc1c(Cl)c2nc3ccccc3nc2c2ccccc12` gave PME-1 Maybridge 21, Luminol counter 6, NOTCH agonist 0 and Nox1 inhibitor -18.
C/C(=N\OCC(=O)Nc1ccc(OC(F)(F)F)cc1)c1ccc(Cl)cc1 was read as PME-1 Maybridge -47, Luminol counter 3, NOTCH agonist 0 and Nox1 inhibitor -49.
`O=c1[nH]c2ccsc2c(=O)n1CCO` gave PME-1 Maybridge 3, Luminol counter 13, NOTCH agonist -1 and Nox1 inhibitor 84*.
Screening COc1ccc(C(=O)Nc2nc(-c3ccc(C)c(Cl)c3)c(C)s2)cc1 returned PME-1 Maybridge 5, Luminol counter -7, NOTCH agonist 0 and Nox1 inhibitor 18.
Screening CSc1sc(C(=O)/C(C#N)=C/Nc2ccccn2)c2c1C=CCC2 returned PME-1 Maybridge 15, Luminol counter 2, NOTCH agonist 0 and Nox1 inhibitor -14.
`COc1ccc(-c2n[nH]c(=S)n2-c2ccccc2Cl)cc1` gave PME-1 Maybridge -2, Luminol counter 13, NOTCH agonist -1 and Nox1 inhibitor -80.
`O=C(NCc1c(Cl)cccc1Oc1ccccc1)Nc1ccc(F)cc1` gave PME-1 Maybridge 7, Luminol counter -7, NOTCH agonist -1 and Nox1 inhibitor 34.
O=C1CC(Nc2ccccc2)C=C1Nc1ccccc1 (stereo not drawn) was read as PME-1 Maybridge 1, Luminol counter -4, NOTCH agonist 1 and Nox1 inhibitor 1.
O=C(Cc1ccc([N+](=O)[O-])cc1)Nc1c(F)cccc1F was read as PME-1 Maybridge 1, Luminol counter -5, NOTCH agonist 1 and Nox1 inhibitor 10.
For CC1(C)N=c2ccc([N+](=O)[O-])cc2=N1 the results were PME-1 Maybridge 38*, Luminol counter 6, NOTCH agonist 0 and Nox1 inhibitor -7.
For COc1ccc(Cl)cc1NC(=O)Nc1ccc(N(C)C)cc1 the results were PME-1 Maybridge 6, Luminol counter 1, NOTCH agonist 1 and Nox1 inhibitor 99*.
For O=c1oc2ccc([N+](=O)[O-])cc2cc1-n1cccc1 the results were PME-1 Maybridge -2, Luminol counter 2, NOTCH agonist -1 and Nox1 inhibitor -48.
Screening O=C(C1CCCCC1)N1CC(=O)N(CCc2ccccc2)C(=O)C1 returned PME-1 Maybridge 2, Luminol counter 0, NOTCH agonist 0 and Nox1 inhibitor -68.
For Cc1c(/C=N/NC(=S)Nc2ccc(Cl)cc2)sc2ccccc12 the results were PME-1 Maybridge 9, Luminol counter -4, NOTCH agonist 0 and Nox1 inhibitor -9.
Cn1c(SCC(=O)NNC(=O)c2cccc3ccccc23)nnc1-c1ccco1 was read as PME-1 Maybridge -1, Luminol counter 1, NOTCH agonist 0 and Nox1 inhibitor -56.
For Cc1ccc([N+](=O)[O-])c(NS(=O)(=O)c2cc(Cl)c(Cl)cc2Cl)c1 the results were PME-1 Maybridge 9, Luminol counter 2, NOTCH agonist 1 and Nox1 inhibitor 6.
CC(=O)Oc1cccc(OC(C)=O)c1[N+](=O)[O-] was read as PME-1 Maybridge -3, Luminol counter 2, NOTCH agonist 0 and Nox1 inhibitor -45.
